Among the data in PubChem BioAssay (EPA / NIEHS) are outcome and AC50 values, retold here.

Records with an inconclusive call do not appear. The source made the active and inactive calls. The calls were made as follows, unless noted: active = hit-call score of the fitted dose curve at least 0.9, where 1 is the maximum; inactive = score below 0.9.

As usually defined, the AC50 is the concentration at which the activity in the assay is half-maximal.

Assay [1] in a line: ATG_PBREM_CIS: Attagene CIS-FACTORIAL HepG2 Assay for human Phenobarbital-responsive Enhancer Module (PBREM) (AID 2282955). Conditions: HepG2 PBREM cis-reporter, Attagene multiplexed transcription; actives raise or lower the signal. In a few lines: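 Fluorescence of labelled reporter cDNA fragments, resolved by capillary electrophoresis, gives mRNA induction in transfected HepG2 cells treated for 24 h; DMSO serves as negative control and baseline.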

Assay [2] has as its target Paired box protein Pax-6 (Homo sapiens) (UniProt P26367). Kind of assay: ATG_Pax6_CIS: Attagene CIS-FACTORIAL HepG2 Assay for human Paired Box 6 (PAX6) (AID 2282956). Conditions: HepG2 CIS-FACTORIAL PAX6 reporter transcription, RNA readout; actives raise or lower the signal. In a few lines:
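Multiplexed cis-reporter HepG2 system; 24 h treatment; reporter mRNA read by RT-PCR/CE fluorescence; bidirectional fit vs DMSO.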

A short description of assay [3]: ATG_PXRE_CIS: Attagene CIS-FACTORIAL HepG2 Assay for human Pregnane X Receptor Element (PXRE) (AID 2282957). The settings on record: HepG2 Attagene CIS-FACTORIAL PXRE reporter, mRNA; actives raise or lower the signal. In a few lines: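 Cells: HepG2, transiently transfected reporter units under cis promoter control. Exposure: 24 h. Detection: reporter mRNA via RT-PCR/CE fluorescence; bidirectional fitting, DMSO-referenced.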

The nature of assay [4]: ATG_PPRE_CIS: Attagene CIS-FACTORIAL HepG2 Assay for human Peroxisome Proliferator-activated Response Element (PPRE) (AID 2282958). The settings on record: HepG2 PPRE cis-element reporter, Attagene transcription factor profiling; actives raise or lower the signal. In a few lines: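 Cells are first transfected transiently with the multiplexed reporter library, then dosed for 24 h. Total RNA is reverse-transcribed, amplified, fluorescently end-labeled and HpaI-cut before capillary electrophoresis; activity is fitted bidirectionally against DMSO controls.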

Assay [5] can be described thus: ATG_Sox_CIS: Attagene CIS-FACTORIAL HepG2 Assay for human SRY-box transcription factor (SOX) (AID 2282960). Conditions: HepG2 Attagene cis-factorial SOX reporter, mRNA; actives raise or lower the signal. In a few lines: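 Transient MRTU transfection of HepG2; 24 h compound incubation; TriZol RNA, oligo(dT) RT, PCR, 6-FAM primer extension, HpaI cut, CE. Bidirectional fit, DMSO = baseline.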

The target in assay [6] is Transcription factor Sp1 (Homo sapiens) (UniProt P08047). In words: ATG_Sp1_CIS: Attagene CIS-FACTORIAL HepG2 Assay for human Specificity Protein 1 (Sp1) (AID 2282961). Conditions: HepG2 Sp1 cis-reporter transcription, actives raise or lower the signal. In a few lines: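 Endogenous Sp1 activity was gauged in human liver HepG2 cells bearing transfected reporter units under a cis-regulating promoter. After 24 h dosing, reporter mRNA was quantified by RT-PCR with capillary electrophoresis, and activity fitted bidirectionally versus DMSO.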
Chain of Transcription factor Sp1 (Homo sapiens) (P08047 whole entry, looked up): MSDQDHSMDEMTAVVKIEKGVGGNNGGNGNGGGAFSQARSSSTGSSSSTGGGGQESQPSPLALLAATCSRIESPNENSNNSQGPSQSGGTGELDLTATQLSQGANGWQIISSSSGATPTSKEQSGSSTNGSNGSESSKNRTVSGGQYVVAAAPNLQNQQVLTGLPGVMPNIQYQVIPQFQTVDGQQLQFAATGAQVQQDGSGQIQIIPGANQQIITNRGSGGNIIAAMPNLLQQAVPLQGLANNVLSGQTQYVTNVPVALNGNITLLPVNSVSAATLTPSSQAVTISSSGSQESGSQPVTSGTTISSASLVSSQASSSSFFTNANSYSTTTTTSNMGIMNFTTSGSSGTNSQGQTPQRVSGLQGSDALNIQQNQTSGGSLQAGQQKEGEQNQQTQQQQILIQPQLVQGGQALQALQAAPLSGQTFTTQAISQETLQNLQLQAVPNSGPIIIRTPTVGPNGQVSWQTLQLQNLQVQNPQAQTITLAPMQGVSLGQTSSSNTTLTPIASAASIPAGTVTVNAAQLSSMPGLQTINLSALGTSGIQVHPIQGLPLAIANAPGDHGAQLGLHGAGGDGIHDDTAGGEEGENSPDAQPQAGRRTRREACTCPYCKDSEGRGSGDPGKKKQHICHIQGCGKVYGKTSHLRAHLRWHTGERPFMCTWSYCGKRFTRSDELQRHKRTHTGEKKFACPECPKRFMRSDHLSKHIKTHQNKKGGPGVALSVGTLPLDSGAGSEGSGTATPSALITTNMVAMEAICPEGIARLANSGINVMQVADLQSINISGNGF

A short description of assay [7]: ATG_SREBP_CIS: Attagene CIS-FACTORIAL HepG2 Assay for human Sterol Regulatory Element Binding (SREBP) (AID 2282962). The settings on record: HepG2 Attagene cis-factorial SREBP reporter, mRNA; actives raise or lower the signal. In a few lines: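 mRNA induction of transfected cis-promoter reporters in HepG2 cells, 24 h post-dose. Detection: RT-PCR with 6-FAM-labelled products, HpaI digest, capillary electrophoresis. DMSO served as negative control and baseline.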

Assay [8] concerns the target Signal transducer and activator of transcription 3 (Homo sapiens) (UniProt P40763). In words: ATG_STAT3_CIS: Attagene CIS-FACTORIAL HepG2 Assay for human Signal Transducer and Activator of Transcription 3 (STAT3) (AID 2282963). Conditions: HepG2, Attagene cis-factorial STAT3 reporter transcription; actives raise or lower the signal. In a few lines:
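Endogenous STAT3-responsive cis-element activity was read in transiently transfected HepG2 cells after 24 h treatment. Reporter transcripts were quantified via RT-PCR and capillary electrophoresis, with DMSO as negative control and bidirectional curve fitting.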

Assay [9] can be described thus: ATG_TA_CIS: Attagene CIS-FACTORIAL HepG2 Assay for human TA Basal Promoter (AID 2282964). The settings on record: HepG2 Attagene CIS-factorial TA basal promoter reporter; actives raise or lower the signal. In a few lines: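 Read-out: fluorescent reporter-transcript fragments resolved by capillary electrophoresis after RT-PCR and HpaI digestion. Source: HepG2 cells carrying transiently transfected multi-reporter cis constructs, treated 24 h. Endpoint fitted bidirectionally relative to DMSO.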

Assay [10] in a line: ATG_TCF_b_cat_CIS: Attagene CIS-FACTORIAL HepG2 Assay for human T-Cell-Factor with beta-catenin (TCF/b-cat) (AID 2282965). The settings on record: HepG2 TCF/beta-catenin cis-reporter transcription, actives raise or lower the signal. A digest of the protocol:
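Endogenous TCF/LEF activity read as reporter transcript level via RT-PCR and capillary electrophoresis fluorescence in transfected HepG2, 24 h exposure; gain or loss of signal fitted against DMSO controls.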

The nature of assay [11]: ATG_TAL_CIS: Attagene CIS-FACTORIAL HepG2 Assay for human TAL Basal Promoter (AID 2282966).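 Also: background control endpoint measuring basal TAL promoter reporter mRNA not a specific factor.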 Conditions: HepG2 Attagene cis-factorial TAL promoter reporter; actives raise or lower the signal. In a few lines:
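RT-PCR plus capillary electrophoresis quantifies reporter mRNA induction in transiently transfected HepG2 cells after 24 h chemical treatment. DMSO serves as negative control and baseline for bidirectional fitting.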

Assay [12] in a line: ATG_TGFb_CIS: Attagene CIS-FACTORIAL HepG2 Assay for human Transforming Growth Factor (TGF) (AID 2282967). Conditions: HepG2 Attagene CIS TGFb reporter, mRNA transcription; actives raise or lower the signal. In a few lines: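 Transient MRTU transfection of HepG2 (FuGene 6). Dose 24 h. TriZol RNA, oligo(dT) RT, PCR, 6-FAM primer extension, HpaI cut, CE. Bidirectional fit, DMSO = baseline.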

Assay [13] can be described thus: ATG_VDRE_CIS: Attagene CIS-FACTORIAL HepG2 Assay for human Vitamin D Receptor Element (VDRE) (AID 2282968). The settings on record: HepG2 VDRE cis-reporter transcription, actives raise or lower the signal. A digest of the protocol:
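Reporter mRNA induction, quantified by capillary electrophoresis of fluorescently labelled RT-PCR products, was read 24 h after dosing HepG2 cells carrying transiently transfected cis-regulated reporter units; gain or loss relative to DMSO.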

Assay [14] concerns the target Nuclear receptor subfamily 1 group I member 3 (Homo sapiens) (UniProt Q14994). In words: ATG_CAR_TRANS: Attagene TRANS-FACTORIAL HepG2 Assay for human Constitutive Androstane Receptor (CAR) (AID 2282969; active = hit-call score of the fitted dose curve at least 0.9, where 1 is the maximum;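 also: activators raise reporter mRNA above DMSO so AC50 marks induction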). Conditions: HepG2 Attagene TRANS-FACTORIAL CAR reporter. In a few lines:
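Readout is reporter mRNA induction, quantified by fluorescent primer extension and capillary electrophoresis after RT-PCR. Cells were HepG2 transiently carrying chimeric NR-Gal4 constructs with GAL4-UAS reporters, treated for 24 h; activity scored upward from DMSO.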

Assay [15] deals with Estrogen receptor (Homo sapiens) (UniProt P03372). In words: ATG_ERa_TRANS: Attagene TRANS-FACTORIAL HepG2 Assay for human Estrogen Receptor alpha (ERa) (AID 2282970; active = hit-call score of the fitted dose curve at least 0.9, where 1 is the maximum). Conditions: HepG2 Attagene TRANS ERa GAL4 reporter, mRNA. In a few lines:
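Cells: HepG2, transiently transfected. Construct: GAL4-UAS reporter units regulated by exogenous NR-Gal4 chimeras. Time: 24 h. Detection: reporter mRNA by RT-PCR, capillary electrophoresis, fluorescence. Baseline: DMSO, upward fitting.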

The target in assay [16] is X-box-binding protein 1 (Homo sapiens) (UniProt P17861). Kind of assay: ATG_Xbp1_CIS: Attagene CIS-FACTORIAL HepG2 Assay for human X-box Binding Protein 1 (XBP1) (AID 2282972). The settings on record: HepG2 XBP1 cis-element reporter, Attagene multiplex; actives raise or lower the signal. In a few lines:
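Fluorescence-labelled cDNA fragments from reporter transcripts, separated by capillary electrophoresis, give the signal. Source: HepG2 cells transfected with promoter-driven reporter units, harvested 24 h post-dose. DMSO served as reference for bidirectional curve fitting.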

Assay [17] in a line: ATG_RORE_CIS: Attagene CIS-FACTORIAL HepG2 Assay for human RAR-related Orphan Receptor Element (RORE) (AID 2282959). Conditions: HepG2 Attagene cis-factorial RORE reporter, mRNA; actives raise or lower the signal. A digest of the protocol:
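Cells were HepG2 carrying transfected cis-regulated reporter constructs, dosed for 24 hours. Total RNA was reverse-transcribed and reporter cDNA amplified, fluorescently labeled and sized by capillary electrophoresis. Activity was fitted bidirectionally relative to DMSO.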

Assay [18] can be described thus: ATG_GAL4_TRANS: Attagene TRANS-FACTORIAL HepG2 Assay for GAL4 (Internal Marker) (AID 2282976; active = hit-call score of the fitted dose curve at least 0.9, where 1 is the maximum). The settings on record: HepG2 Attagene TRANS GAL4 internal marker reporter. A digest of the protocol:
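In transfected human HepG2 liver cells dosed 24 h, GAL4 reporter mRNA serves as a baseline marker. Detection by RT-PCR with fluorescent capillary electrophoresis, activity fitted upward relative to DMSO.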

Chain of Nuclear receptor subfamily 1 group I member 3 (Homo sapiens) (Q14994 whole entry, looked up, the tested form may be a part): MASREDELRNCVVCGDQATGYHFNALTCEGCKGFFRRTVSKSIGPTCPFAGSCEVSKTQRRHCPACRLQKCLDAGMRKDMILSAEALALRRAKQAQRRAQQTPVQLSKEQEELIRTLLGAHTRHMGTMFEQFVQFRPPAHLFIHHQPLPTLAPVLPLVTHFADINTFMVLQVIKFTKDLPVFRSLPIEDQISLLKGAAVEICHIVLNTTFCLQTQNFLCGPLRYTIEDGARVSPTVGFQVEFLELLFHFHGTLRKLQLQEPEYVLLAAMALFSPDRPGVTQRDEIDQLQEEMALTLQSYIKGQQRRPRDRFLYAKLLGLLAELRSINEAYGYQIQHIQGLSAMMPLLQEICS
Chain of Estrogen receptor (Homo sapiens) (P03372 whole entry, looked up, the tested form may be a part): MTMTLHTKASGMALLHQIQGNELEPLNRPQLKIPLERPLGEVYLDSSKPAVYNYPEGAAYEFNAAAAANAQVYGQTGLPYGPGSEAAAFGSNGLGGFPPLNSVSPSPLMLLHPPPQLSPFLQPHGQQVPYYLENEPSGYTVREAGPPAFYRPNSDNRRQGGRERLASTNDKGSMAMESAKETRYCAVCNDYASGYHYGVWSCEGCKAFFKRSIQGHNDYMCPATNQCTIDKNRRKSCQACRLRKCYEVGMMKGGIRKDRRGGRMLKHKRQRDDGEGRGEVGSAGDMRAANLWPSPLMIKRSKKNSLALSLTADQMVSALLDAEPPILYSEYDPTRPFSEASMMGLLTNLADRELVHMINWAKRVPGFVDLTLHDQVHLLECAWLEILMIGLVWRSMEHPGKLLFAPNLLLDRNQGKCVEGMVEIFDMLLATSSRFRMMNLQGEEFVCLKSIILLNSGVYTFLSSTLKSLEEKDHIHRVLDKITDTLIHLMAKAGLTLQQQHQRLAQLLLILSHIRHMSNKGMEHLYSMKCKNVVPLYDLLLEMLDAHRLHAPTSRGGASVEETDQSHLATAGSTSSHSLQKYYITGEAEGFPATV
Chain of Paired box protein Pax-6 (Homo sapiens) (P26367 whole entry, looked up): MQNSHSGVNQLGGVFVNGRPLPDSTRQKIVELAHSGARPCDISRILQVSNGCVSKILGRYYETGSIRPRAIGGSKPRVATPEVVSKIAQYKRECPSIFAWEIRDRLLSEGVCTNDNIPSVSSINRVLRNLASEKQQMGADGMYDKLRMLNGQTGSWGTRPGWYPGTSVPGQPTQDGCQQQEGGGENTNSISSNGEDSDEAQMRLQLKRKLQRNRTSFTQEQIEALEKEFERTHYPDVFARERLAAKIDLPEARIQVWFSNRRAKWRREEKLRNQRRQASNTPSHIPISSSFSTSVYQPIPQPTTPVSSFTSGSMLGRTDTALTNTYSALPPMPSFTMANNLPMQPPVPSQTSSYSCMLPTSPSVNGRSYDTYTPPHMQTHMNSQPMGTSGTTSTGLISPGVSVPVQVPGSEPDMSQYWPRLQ
Chain of Signal transducer and activator of transcription 3 (Homo sapiens) (P40763 whole entry, looked up): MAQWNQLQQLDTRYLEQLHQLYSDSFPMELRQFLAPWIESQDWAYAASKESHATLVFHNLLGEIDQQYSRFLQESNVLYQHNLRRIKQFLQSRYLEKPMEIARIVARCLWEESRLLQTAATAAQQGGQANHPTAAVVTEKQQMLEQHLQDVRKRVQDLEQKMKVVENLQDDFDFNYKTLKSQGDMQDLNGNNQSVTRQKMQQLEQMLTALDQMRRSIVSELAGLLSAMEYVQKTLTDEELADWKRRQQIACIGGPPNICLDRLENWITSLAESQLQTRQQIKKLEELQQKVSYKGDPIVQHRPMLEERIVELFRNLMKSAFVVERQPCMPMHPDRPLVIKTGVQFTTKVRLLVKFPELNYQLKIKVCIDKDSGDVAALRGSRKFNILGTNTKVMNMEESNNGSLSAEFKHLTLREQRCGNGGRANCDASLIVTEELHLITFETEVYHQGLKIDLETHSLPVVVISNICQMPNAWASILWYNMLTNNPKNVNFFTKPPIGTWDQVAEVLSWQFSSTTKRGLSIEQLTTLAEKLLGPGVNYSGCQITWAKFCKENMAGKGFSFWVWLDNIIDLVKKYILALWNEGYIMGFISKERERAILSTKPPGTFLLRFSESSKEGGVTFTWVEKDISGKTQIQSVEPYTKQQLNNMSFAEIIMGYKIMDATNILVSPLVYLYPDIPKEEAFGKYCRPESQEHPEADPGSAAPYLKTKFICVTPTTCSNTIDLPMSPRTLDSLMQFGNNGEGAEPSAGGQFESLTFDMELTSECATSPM
Chain of X-box-binding protein 1 (Homo sapiens) (P17861 whole entry, looked up, the tested form may be a part): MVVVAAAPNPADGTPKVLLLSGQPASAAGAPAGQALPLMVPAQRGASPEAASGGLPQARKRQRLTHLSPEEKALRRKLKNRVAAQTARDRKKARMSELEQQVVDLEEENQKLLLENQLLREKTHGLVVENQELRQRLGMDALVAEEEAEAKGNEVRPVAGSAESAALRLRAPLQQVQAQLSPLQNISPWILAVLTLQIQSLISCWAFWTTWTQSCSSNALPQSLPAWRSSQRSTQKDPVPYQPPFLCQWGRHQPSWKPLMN

As for `C=CCOC(=O)c1ccc(C(=O)OCC=C)c(C(=O)OCC=C)c1`, the outcome in assay [1], in assay [2], in assay [5], in assay [6], in assay [7] and in [8] was inactive. Further, the compound was classed as inactive in assay [9], in assay [10], in [11], in assay [12], in assay [14] and in [15]. Moreover, the call in assay [16] was inactive. Also, the concentration at half-maximal activity (AC50) in assay [3] is 21 µM (active); in assay [4], 14.8 µM (active); in assay [13], 41.6 µM (active).

Regarding `Oc1ccc(/C=C/c2cc(O)cc(O)c2)cc1`, the AC50 was 100 µM (active) in assay [1]; 100 µM (active) in assay [4]; 26.9 µM (active) in assay [7]; 137 µM (active) in assay [9]; 27.3 µM (active) in assay [10]; 6 µM (active) in [15]. Also, the compound was called inactive in assay [2], in assay [3], in [17], in assay [5], in assay [8] and in assay [11]. Further, the result in assay [12], in assay [13], in assay [16] and in assay [18] was inactive.

With `CCCCC(C=O)CC` (stereo not given), the result in assay [1], in assay [2], in assay [3], in assay [4], in assay [5] and in [6] was inactive. Also, the outcome in [7], in assay [8], in assay [9], in [10], in assay [11] and in [12] was inactive. For the same compound, the call in assay [13], in assay [14], in assay [16] and in assay [18] was inactive.

As to `CCc1cccc(C)c1N(C(=O)CS(=O)(=O)O)C(C)COC` (stereo not given), the result in [1], in assay [2], in assay [4], in assay [5], in assay [6] and in assay [7] was inactive. Also, the call in [8], in assay [9], in assay [10], in assay [11], in assay [12] and in assay [13] was inactive. In addition, the compound was classed as inactive in [14], in assay [16] and in assay [18]. The concentration at half-maximal activity (AC50) in assay [3] was 29.2 µM (active); in [15] it was 56.2 µM (active).
